# In all, about 10,000 compounds went through this assay and about 320 (3.2%) were called active. Rule as the data show it: active = CPE inhibition mostly above about 9.1% (no sharp cut-off); inactive = mostly below about 7.2%. What follows is part of a selection rich in actives, with near analogues and random picks from the rest.
# Assay: antivirals protecting cells from dengue CPE – CPE readout, HTS (AID 540333)
# Conditions: Dengue virus CPE inhibition in host cells, at 20 µM; stronger effect = higher value
row,SMILES,CPE inhibition
1,O=C(c1cc([N+](=O)[O-])ccc1N1CCCCC1)N1CCCC1,0.545% (inactive)
2,COC(=O)c1c(NC(C)=O)sc2c1CCCCC2,0.285% (inactive)
3,CN(c1cccc(NC(=O)CN(c2cccc(Cl)c2)S(=O)(=O)c2ccc(Cl)cc2)c1)S(C)(=O)=O,11.8% (active)
4,Cc1cc(NC(=O)/C=C/c2ccc(Cl)cc2)no1,inactive
5,CNC(=S)N(CCc1ccc(OC)c(OC)c1)Cc1cc2c(C)cc(C)cc2[nH]c1=O,inactive
6,NS(=O)(=O)c1ccc(NC(=S)N2CCN(c3ccccc3)CC2)cc1,0.43% (inactive)
7,CCCCNC(=O)c1onc(CSc2cccc(OC)c2)c1C(=O)O,inactive
8,O=C(CCl)N(c1ccccc1)C1CCS(=O)(=O)C1 (configuration not stated),inactive
9,COc1ccc(CN2C[C@H](Cc3ccccc3)[C@@H](CC(=O)Nc3ccccc3)C2=O)cc1,13.5% (active)
10,CCOC(=O)/C(N=Nc1sc(C(=O)OC)c(C)c1C(=O)OCC)=C(\O)CCl,0.165% (inactive)
11,COc1cc(OC)c(C(=O)OC(C)C(=O)Nc2cccc(C(F)(F)F)c2)cc1OC (configuration not stated),inactive
12,CC1CCCC(NC(=S)NC(=O)c2ccccc2Br)C1C (configuration not stated),21.1% (active)
13,CC(Sc1nnc(NC2CCCCC2)s1)C(=O)Nc1ccc2c(c1)C(=O)c1ccccc1C2=O (configuration not stated),11.9% (active)
14,COc1ccc(NC(=O)c2ccc3c(c2)S(=O)(=O)c2ccccc2C3=O)cc1,1.25% (inactive)
15,CCc1ccc(OCC(=O)N2c3ccccc3CCc3ccccc32)cc1,14.2% (active)
16,CCOC(=O)c1ccc(-c2ccc(C3Nc4ccccc4C(=O)N3O)o2)cc1 (configuration not stated),0.8% (inactive)
17,O=C(COC(=O)CC1c2ccccc2CCN1S(=O)(=O)c1ccccc1)Nc1ccccc1 (configuration not stated),0.325% (inactive)
18,COC(=O)[C@@]1(Cc2ccc(F)cc2)[C@H]2c3cc(C(=O)N(C)C)n(CCc4ccc(OC)c(Br)c4)c3C[C@H]2CN1C(=O)c1ccccc1,21.7% (active)
19,O=C(CSc1ccccc1)Nc1cc(Cl)ccc1Oc1ccccc1,3.48% (inactive)
20,CC(CCc1ccccc1)N1CCN(Cc2ccccc2)CC1 (configuration not stated),inactive
21,CCC(=O)NC(Nc1nc(C)cs1)(C(=O)OC)C(F)(F)F (configuration not stated),0.32% (inactive)
22,CCOC(=O)C1=C(C)NC(=S)NC1/C=C/c1ccccc1 (configuration not stated),inactive
23,O=C(Oc1cccc(/C=N/Nc2nc(Nc3ccccc3)nc(N3CCOCC3)n2)c1)c1ccco1,inactive

row,SMILES,CPE inhibition
1,COc1ccccc1NC(=O)c1c(Nc2ccccc2C)sc(C(=O)Nc2cccc(Cl)c2)c1N,0.08% (inactive)
2,Cc1cccc(-n2c(Cc3ccccc3)nnc2SCc2ccc([N+](=O)[O-])cc2)c1,14.3% (active)
3,Cc1cccn2c(=O)c(/C=C(\C#N)C(N)=O)c(N3CCN(Cc4ccc5c(c4)OCO5)CC3)nc12,0.905% (inactive)
4,Cc1ccc(-c2csc(N/N=C/c3ccco3)n2)c(C)c1,inactive
5,Cc1ccc(-n2c(SCC(=O)N/N=C/c3ccc(C)s3)nnc2-c2ccccc2)cc1,6.83% (inactive)
6,Cc1ccc(C(=O)OC(C(=O)Nc2ccc(Cl)cc2C(F)(F)F)c2ccccc2)cc1 (configuration not stated),7.33% (inactive)
7,Cc1ccc(SCCNC(=O)/C=C/c2cccc([N+](=O)[O-])c2)cc1,6.54% (inactive)
8,O=C(Nc1ccc(F)cc1F)c1cc2ncc(CCCl)cn2n1,0.045% (inactive)
9,CN(c1ccccc1)S(=O)(=O)c1cccc(NC(=O)CSc2nncn2C)c1,0.35% (inactive)
10,COC(=O)c1sccc1N/N=C/c1cccc(OC)c1O,2.21% (inactive)
11,Cc1cc(C(=O)NCC(=O)OCC(=O)N(C2CCCCC2)C2CCCCC2)ccc1[N+](=O)[O-],inactive
12,O=C(NCc1ccccc1)C1=C[C@@H](C2CCCCC2)C[C@@H](OCCCCO)O1,2.12% (inactive)
13,O=C(CCc1ccccc1)NCCSCc1c(F)cccc1Cl,inactive
14,CCOc1ccc(NC(=O)CNC(=O)COc2ccccc2)cc1,0.38% (inactive)
15,CCCCNC(=O)c1onc(CSc2cccc(OC)c2)c1C(=O)NCCCC,20.1% (active)
16,Cc1cc(C(=O)N/N=C/c2cc(Cl)cc([N+](=O)[O-])c2O)c2ccccc2n1,0.08% (inactive)
17,CC(=O)Nc1cccc(Oc2ncnc3scc(-c4ccc(C(C)C)cc4)c23)c1,15% (active)
18,CC1(C)CC(=O)C2=C(C1)NC1=C(C(=O)c3ccccc31)C2c1ccc(O)cc1 (configuration not stated),2.13% (inactive)
19,COc1ccc([C@H]2CC(=O)C=C(c3ccccc3)C2)cc1,3.05% (inactive)
20,NS(=O)(=O)c1ccc(CCNC(=O)c2cc(-c3ccccc3)nc3ccccc23)cc1,inactive
21,CC(C)CCNC(=O)c1onc(CSc2ccccn2)c1C(=O)NCCC(C)C,25.9% (active)
22,COc1ccccc1C(NC(=O)C1CCCCC1)c1c(O)ccc2ccccc12 (configuration not stated),0.755% (inactive)
23,CCc1ccc(OCC(=O)NC(NC(=S)Nc2ccccc2OC)C(Cl)(Cl)Cl)cc1 (configuration not stated),12.2% (active)

row,SMILES,CPE inhibition
1,CCOC(=O)[C@H]1[C@H]2COc3ccccc3[C@@H]2N2C(=O)c3ccc(C)cc3NC(=O)[C@@]12C,inactive
2,Cc1noc(C)c1CN(C(=S)NC(C)C)c1ccccc1,inactive
3,Cc1ccc(NC(=O)CSc2nnc(CNC(=O)C34CC5CC(CC(C5)C3)C4)n2-c2ccc(F)cc2)cc1,5.74% (inactive)
4,CSc1ccc(/C=C/C(=O)c2ccc(O)cc2)cc1,inactive
5,O=C(NC(=S)Nc1ccc(Cc2ccncc2)cc1)c1ccccc1,0.355% (inactive)
6,COC(=O)[C@@]12CCCCN1[C@H](c1ccc(-c3ccc(C(C)=O)cc3)c(OC)c1)[C@@H]1C(=O)N(C)C(=O)[C@@H]12,3.06% (inactive)
7,O=C(O)CCCCCn1c(O)c(C=C2N=c3ccccc3=N2)sc1=S,11.8% (active)
8,C/C(=N\Nc1nc(Cl)c(Cl)cc1Cl)c1ccc(S(=O)(=O)NCc2ccco2)cc1,8.5% (active)
9,Cc1nn(-c2ccccc2)c(N)c1C(O)(C(F)(F)F)C(F)(F)F,0.32% (inactive)
10,C=CCNC(=O)c1cc(Cl)ccc1[N+](=O)[O-],inactive
11,COc1cccc(-c2ncc3ccccc3c2COC(=O)c2ccc(C(F)(F)F)cc2)c1,0.77% (inactive)
12,O=C(COc1ccccc1-c1ccccc1)NCCN1C(=O)S/C(=C\c2cccnc2)C1=O,2.91% (inactive)
13,Cc1ccc(NS(=O)(=O)c2ccc(C3CCCCC3)cc2)cc1,21.5% (active)
14,COc1cc(/C(C)=N/NC(=S)NC(C)C)cc(OC)c1OC,inactive
15,O=C(Nc1ccc(N2C(=O)c3cccc4cccc(c34)C2=O)cc1)c1ccc(N2CCCCC2)c([N+](=O)[O-])c1,2.95% (inactive)
16,NNc1nc(-c2ccccc2)nc2sc3c(c12)CCCC3,inactive
17,CN(CC(=O)Nc1ccc(S(=O)(=O)N2CCCC2)cc1)Cc1cccc(Cl)c1Cl,9% (active)
18,Cc1ccc(Oc2nc3ccccn3c(=O)c2/C=C(\C#N)C(=O)Nc2c(C)n(C)n(-c3ccccc3)c2=O)c(C)c1,0.875% (inactive)
19,CCN(Cc1ccccc1)c1ccc(/C=N/NS(=O)(=O)c2ccc(C)c([N+](=O)[O-])c2)cc1,0.46% (inactive)
20,Cc1cccc(CN2CCc3c(OCC(=O)N4CCCc5ccccc54)cccc3C2=O)c1,4.05% (inactive)
21,CC/C(=N\N=C1\SC(C)C(=O)N1Cc1ccco1)c1ccccc1 (configuration not stated),22.7% (active)
